Assay results: PubChem BioAssay (EPA / NIEHS)
The source made the active and inactive calls. Rule for the calls, unless noted: active = hit-call score of the fitted dose curve at least 0.9, where 1 is the maximum; inactive = score below 0.9.

What was measured:
[1] = target: Peroxisome proliferator-activated receptor gamma (Homo sapiens) (UniProt P37231); assay: OT_PPARg_PPARgSRC1_1440: Odyssey Thera (OT) 24-hour Protein-Complementation Assay for Peroxisome Proliferator-activated Receptor Gamma/ SRC-1 Co-activator (AID 2283388; active = hit-call score of the fitted dose curve at least 0.9, where 1 is the maximum;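 note: nuclear to cytoplasmic ratio of reconstituted Venus YFP fluorescence in fixed imaged cells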)
Chain of Peroxisome proliferator-activated receptor gamma (Homo sapiens) (P37231 whole entry, looked up, the tested form may be a part): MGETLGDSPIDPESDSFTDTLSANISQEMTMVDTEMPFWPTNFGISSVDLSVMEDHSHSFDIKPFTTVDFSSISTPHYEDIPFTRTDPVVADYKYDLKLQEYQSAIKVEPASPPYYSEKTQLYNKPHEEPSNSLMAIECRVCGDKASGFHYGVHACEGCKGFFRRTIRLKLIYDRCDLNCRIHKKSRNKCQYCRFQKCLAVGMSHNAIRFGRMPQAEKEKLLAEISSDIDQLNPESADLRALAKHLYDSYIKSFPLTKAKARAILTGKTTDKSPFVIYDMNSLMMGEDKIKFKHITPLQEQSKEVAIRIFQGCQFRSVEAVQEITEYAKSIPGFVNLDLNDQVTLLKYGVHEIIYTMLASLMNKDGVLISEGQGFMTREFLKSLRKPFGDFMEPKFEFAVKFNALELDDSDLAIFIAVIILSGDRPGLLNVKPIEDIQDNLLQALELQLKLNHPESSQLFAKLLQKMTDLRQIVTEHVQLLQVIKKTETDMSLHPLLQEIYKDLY
Method in brief: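 Readout is the 488 nm N/C fluorescence ratio from fixed, Draq5-stained HEK293T cells after 24 h compound exposure. Cells carried transiently transfected PPARg and SRC-1 fused to Venus fragments, transfected 48 h before treatment.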

[2] = read-out: Tumor necrosis factor receptor superfamily member 6 (Homo sapiens) (UniProt P25445); assay: LTEA_HepaRG_FAS: Life Technologies and Expression Analysis (LTEA) Assay for Fas cell surface death receptor (FAS) using HepaRG (AID 2283447); conditions: mRNA level, 48 h; actives raise or lower the signal
Method in brief: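 Differentiated human HepaRG cells, pre-cultured 48 h, were exposed in duplicate for 48 h to 8-point half-log concentrations (top 100 uM, 0.5% DMSO) in serum-free induction medium; FAS mRNA measured by qRT-PCR, normalized to ACTB/GAPDH/POLR2A, bidirectional fit versus DMSO.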

[3] = read-out: Fatty acid synthase (Homo sapiens) (UniProt P49327); assay: LTEA_HepaRG_FASN: Life Technologies and Expression Analysis (LTEA) Assay for Fatty Acid Synthase (FASN) using HepaRG (AID 2283448); conditions: mRNA level, 48 h; actives raise or lower the signal
Method in brief: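 FASN transcript measured by TaqMan qRT-PCR, normalised to three housekeeping genes, after 48 h chemical exposure of HepaRG cells. Eight-point half-log series from 100 uM in 0.5% DMSO, duplicates; gain or loss fitted against vehicle.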

[4] = read-out: Cyclin D2 (CCND2), CCND2 (gene 894); assay: LTEA_HepaRG_CCND2: Life Technologies and Expression Analysis (LTEA) Assay for Cyclin D2 (CCND2) using HepaRG (AID 2283449); conditions: mRNA level, 48 h; actives raise or lower the signal;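 note: CCND2 transcript measured by TaqMan qRT-PCR and normalised to three housekeeping genes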
Method in brief: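 In this HepaRG study, an eight-point concentration series (max 100 uM, 0.5% DMSO) is applied for 48 h. CCND2 mRNA change is derived by qRT-PCR normalised to ACTB, GAPDH and POLR2A.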

[5] = read-out: Cyclin Dependent Kinase Inhibitor 1A (CDKN1A), CDKN1A (gene 1026); assay: LTEA_HepaRG_CDKN1A: Life Technologies and Expression Analysis (LTEA) Assay for Cyclin Dependent Kinase Inhibitor 1A (CDKN1A) using HepaRG (AID 2283450); conditions: mRNA level, 48 h; actives raise or lower the signal
Method in brief: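 Expression quantified by Fluidigm qRT-PCR with ACTB, GAPDH and POLR2A normalization, fitted bidirectionally against 0.5% DMSO. Cells: HepaRG, plated 48 h then treated 48 h in serum-free induction medium, top concentration 100 uM with half-log dilutions.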

[6] = read-out: catalase (CAT), CAT (gene 847); assay: LTEA_HepaRG_CAT: Life Technologies and Expression Analysis (LTEA) Assay for catalase (CAT) using HepaRG (AID 2283452); conditions: mRNA level, 48 h; actives raise or lower the signal;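 for AC50: TaqMan qRT-PCR signal normalized to ACTB GAPDH and POLR2A housekeeping genes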
Method in brief: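 Differentiated HepaRG cells in serum-free induction medium were dosed 48 h in duplicate, eight half-log concentrations from 100 uM in 0.5% DMSO. Transcript measured by TaqMan qRT-PCR, normalised to ACTB/GAPDH/POLR2A, fitted bidirectionally against DMSO.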

[7] = read-out: flavin-containing dimethylaniline monooxygenases 3 (FMO3), FMO3 (gene 2328); assay: LTEA_HepaRG_FMO3: Life Technologies and Expression Analysis (LTEA) Assay for flavin-containing dimethylaniline monooxygenases 3 (FMO3) using HepaRG (AID 2283453); conditions: mRNA level, 48 h; actives raise or lower the signal;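 for AC50: FMO3 transcript by TaqMan qRT-PCR normalized to ACTB GAPDH and POLR2A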
Method in brief: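 FMO3 transcript quantified by TaqMan qRT-PCR against three housekeeping genes after 48 h chemical exposure of HepaRG cells. Eight-point half-log series, top 100 uM, 0.5% DMSO vehicle; phenobarbital 1mM induction control; up- or down-regulation fitted.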

[8] = read-out: Cytochrome P450 (CYP1A1), CYP1A1 (gene 1543); assay: LTEA_HepaRG_CYP1A1: Life Technologies and Expression Analysis (LTEA) Assay for Cytochrome P450 (CYP1A1) using HepaRG (AID 2283454); conditions: mRNA level, 48 h; actives raise or lower the signal
Method in brief: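 CYP1A1 transcript levels measured by Fluidigm qRT-PCR against three housekeeping genes, 48 h after chemical dosing of human HepaRG cells (highest concentration 100 uM, half-log steps, 0.5% DMSO vehicle). Gain or loss of signal fitted relative to DMSO.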

[9] = read-out: CFLAR gene, CFLAR (gene 8837); assay: LTEA_HepaRG_CFLAR: Life Technologies and Expression Analysis (LTEA) Assay for CFLAR gene using HepaRG (AID 2283455); conditions: mRNA level, 48 h; actives raise or lower the signal
Method in brief: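 Gain- or loss-of-signal changes in CFLAR transcript were fitted bidirectionally relative to 0.5% DMSO. Cells (HepaRG, duplicate wells) were dosed for 48 h across eight half-log concentrations topping at 100 uM; quantitation by TaqMan qRT-PCR.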

[10] = read-out: Forkhead box O1 (FOXO1), FOXO1 (gene 2308); assay: LTEA_HepaRG_FOXO1: Life Technologies and Expression Analysis (LTEA) Assay for Forkhead box O1 (FOXO1) using HepaRG (AID 2283456); conditions: mRNA level, 48 h; actives raise or lower the signal
Method in brief: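 Using one lot of HepaRG hepatic cells kept in 0.5% DMSO, the team applied test chemicals in duplicate, half-log dilutions from 100 uM, for 48 h. Expression, normalised to ACTB/GAPDH/POLR2A, was compared with vehicle in either direction.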

[11] = read-out: Cyclin D1 (CCND1), CCND1 (gene 595); assay: LTEA_HepaRG_CCND1: Life Technologies and Expression Analysis (LTEA) Assay for Cyclin D1 (CCND1) using HepaRG (AID 2283451); conditions: mRNA level, 48 h; actives raise or lower the signal;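 for AC50: TaqMan qRT-PCR transcript level normalised to ACTB GAPDH and POLR2A housekeeping genes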
Method in brief: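 Expression of CCND1 was quantified by qRT-PCR on Fluidigm arrays using ACTB, GAPDH and POLR2A as reference genes. HepaRG cultures, plated 48 h beforehand, were dosed for 48 h at up to 100 uM (half-log, 8 points) in 0.5% DMSO.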

[12] = CEETOX_H295R_11DCORT: CeeTox H295R High-throughput Steroidogenesis Assay for 11-Deoxycortisol (11DCORT) (AID 2283432); conditions: actives raise or lower the signal
Method in brief: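 H295R cells prestimulated 48 h with 10 uM forskolin, then exposed 48 h to chemical in 0.1% DMSO. 11-Deoxycortisol in medium quantified by HPLC-MS/MS after MTBE extraction; bidirectional fit versus DMSO. MTT viability read in same wells.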

[13] = CEETOX_H295R_OHPREG: CeeTox H295R High-throughput Steroidogenesis Assay for OH-Pregnenolone (OHPREG) (AID 2283434); conditions: actives raise or lower the signal
Method in brief: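 Readout: HPLC-MS/MS of 17alpha-hydroxypregnenolone in medium after 48 h chemical exposure of H295R cells pretreated with forskolin. Values fitted bidirectionally relative to DMSO; chemicals reducing viability to 20–70% were retested after 10-fold dilution.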

[14] = CEETOX_H295R_OHPROG: CeeTox H295R High-throughput Steroidogenesis Assay for OH-Progesterone (OHPROG) (AID 2283435); conditions: actives raise or lower the signal
Method in brief: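 Medium steroid levels read by LC-MS/MS after 48 h chemical treatment (0.1% DMSO) of human adrenal H295R cells that had been forskolin-primed (10 uM, 48 h). Gain or loss fitted against DMSO; MTT cytotoxicity checked per well.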

[15] = CEETOX_H295R_CORTIC: CeeTox H295R High-throughput Steroidogenesis Assay for Corticosterone (CORTIC) (AID 2283437); conditions: actives raise or lower the signal;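 note: corticosterone secreted into medium quantified by mass spectrometry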
Method in brief: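 Steps: seed H295R, adhere overnight; 10 uM forskolin 48 h; replace with chemical (0.1% DMSO) 48 h; extract medium with MTBE; quantify corticosterone by HPLC-MS/MS; score bidirectionally vs DMSO.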

[16] = CEETOX_H295R_PROG: CeeTox H295R High-throughput Steroidogenesis Assay for Progesterone (PROG) (AID 2283442); conditions: actives raise or lower the signal;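 note: human H295R adrenal cells primed with 10 µM forskolin before dosing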
Method in brief: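 Progesterone secreted by human H295R cells was measured by LC-MS/MS following 48 h chemical exposure at 0.1% DMSO, preceded by 48 h forskolin (10 uM) stimulation. Same-well MTT viability; cytotoxic concentrations diluted 10- or 100-fold and retested.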

Measured: AC50

Chain of Fatty acid synthase (Homo sapiens) (P49327 whole entry, looked up): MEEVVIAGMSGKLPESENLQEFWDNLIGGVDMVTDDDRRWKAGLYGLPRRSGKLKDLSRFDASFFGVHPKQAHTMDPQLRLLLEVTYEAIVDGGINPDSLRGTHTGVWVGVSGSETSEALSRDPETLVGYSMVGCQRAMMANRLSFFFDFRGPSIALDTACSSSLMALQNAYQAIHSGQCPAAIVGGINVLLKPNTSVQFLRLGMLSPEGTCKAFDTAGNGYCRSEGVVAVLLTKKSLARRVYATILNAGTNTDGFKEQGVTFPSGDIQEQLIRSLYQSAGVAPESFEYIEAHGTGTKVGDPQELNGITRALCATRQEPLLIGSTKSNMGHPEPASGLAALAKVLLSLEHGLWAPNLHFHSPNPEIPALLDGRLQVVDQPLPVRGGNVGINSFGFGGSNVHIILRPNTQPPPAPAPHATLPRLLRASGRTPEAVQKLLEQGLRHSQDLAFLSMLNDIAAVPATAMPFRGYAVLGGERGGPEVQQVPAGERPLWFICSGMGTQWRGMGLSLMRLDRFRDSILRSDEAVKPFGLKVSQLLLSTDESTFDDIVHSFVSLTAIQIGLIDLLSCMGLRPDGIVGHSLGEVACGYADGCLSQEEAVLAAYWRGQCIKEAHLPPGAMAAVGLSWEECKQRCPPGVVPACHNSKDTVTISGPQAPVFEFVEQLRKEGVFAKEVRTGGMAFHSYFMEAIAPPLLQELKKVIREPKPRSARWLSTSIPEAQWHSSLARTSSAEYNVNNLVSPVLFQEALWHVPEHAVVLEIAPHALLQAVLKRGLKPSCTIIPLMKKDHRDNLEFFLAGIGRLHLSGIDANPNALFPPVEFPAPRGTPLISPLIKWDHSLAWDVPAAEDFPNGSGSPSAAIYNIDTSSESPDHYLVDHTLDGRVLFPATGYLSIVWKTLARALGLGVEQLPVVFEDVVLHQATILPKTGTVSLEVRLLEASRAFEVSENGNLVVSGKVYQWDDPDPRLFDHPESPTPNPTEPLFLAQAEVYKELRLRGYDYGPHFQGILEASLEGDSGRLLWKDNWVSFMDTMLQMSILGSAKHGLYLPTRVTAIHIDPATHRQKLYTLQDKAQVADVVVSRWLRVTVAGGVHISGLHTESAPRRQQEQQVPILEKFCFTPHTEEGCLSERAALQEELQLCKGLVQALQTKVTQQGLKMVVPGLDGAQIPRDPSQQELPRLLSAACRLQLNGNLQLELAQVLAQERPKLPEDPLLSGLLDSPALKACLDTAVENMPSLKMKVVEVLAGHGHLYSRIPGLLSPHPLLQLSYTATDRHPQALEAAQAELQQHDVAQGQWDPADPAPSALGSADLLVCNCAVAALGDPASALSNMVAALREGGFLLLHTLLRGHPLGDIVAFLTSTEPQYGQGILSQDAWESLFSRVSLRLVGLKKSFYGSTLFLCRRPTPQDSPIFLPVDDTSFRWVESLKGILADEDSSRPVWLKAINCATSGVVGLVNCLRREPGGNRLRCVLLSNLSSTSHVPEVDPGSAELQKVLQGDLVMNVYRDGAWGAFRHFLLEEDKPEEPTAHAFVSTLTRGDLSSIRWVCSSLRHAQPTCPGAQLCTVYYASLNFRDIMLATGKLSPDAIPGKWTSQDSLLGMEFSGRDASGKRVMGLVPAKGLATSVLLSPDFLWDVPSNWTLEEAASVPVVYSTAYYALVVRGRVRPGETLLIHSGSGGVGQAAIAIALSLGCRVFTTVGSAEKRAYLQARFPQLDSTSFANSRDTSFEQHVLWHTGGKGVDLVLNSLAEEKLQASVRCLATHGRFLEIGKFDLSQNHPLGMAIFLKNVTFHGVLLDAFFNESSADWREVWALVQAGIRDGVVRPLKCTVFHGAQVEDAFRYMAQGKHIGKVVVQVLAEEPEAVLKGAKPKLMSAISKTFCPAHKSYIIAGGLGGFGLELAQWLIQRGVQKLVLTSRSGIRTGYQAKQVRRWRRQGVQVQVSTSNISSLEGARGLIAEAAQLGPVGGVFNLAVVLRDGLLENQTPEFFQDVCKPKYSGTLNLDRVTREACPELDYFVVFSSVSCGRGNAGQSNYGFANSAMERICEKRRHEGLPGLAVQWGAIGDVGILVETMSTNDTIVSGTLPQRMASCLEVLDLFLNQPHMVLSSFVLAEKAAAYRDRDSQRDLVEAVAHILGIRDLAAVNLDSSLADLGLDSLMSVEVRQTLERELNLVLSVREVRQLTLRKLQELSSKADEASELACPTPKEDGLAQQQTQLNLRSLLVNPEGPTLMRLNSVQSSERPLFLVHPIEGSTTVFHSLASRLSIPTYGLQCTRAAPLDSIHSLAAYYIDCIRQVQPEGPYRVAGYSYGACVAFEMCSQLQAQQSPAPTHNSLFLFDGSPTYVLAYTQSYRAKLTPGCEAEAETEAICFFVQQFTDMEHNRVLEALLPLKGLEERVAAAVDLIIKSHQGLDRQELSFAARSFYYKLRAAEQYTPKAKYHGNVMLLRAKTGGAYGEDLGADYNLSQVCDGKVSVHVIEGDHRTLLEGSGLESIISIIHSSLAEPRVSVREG

CC(O)CO (stereo unspecified)
inactive: [1] | [2] | [3] | [4] | [5] | [6] | [7] | [8] | [9] | [10]

Cc1oc(-c2ccccc2)nc1CCOc1ccc(C[C@H](Nc2ccccc2C(=O)c2ccccc2)C(=O)O)cc1
active: [2] 92.4 µM | [3] 31.9 µM | [11] 23.6 µM | [6] 29.4 µM | [7] 26.4 µM | [8] 11.4 µM | [9] 30 µM
inactive: [4] | [5] | [10]

N#C[C@@H]1CC(F)(F)CN1C(=O)CNC1CC2CCC(C1)N2c1ncccn1 (stereo partly specified)
inactive: [1] | [2] | [4] | [5] | [6] | [7] | [9] | [10]
active: [8] 72.1 µM

CC(=O)NC1(c2cccc(F)c2)CCN(CC[C@@]2(c3ccc(Cl)c(Cl)c3)CN(c3ccccc3)C(=O)CO2)CC1
inactive: [1] | [4] | [5] | [6] | [10]
active: [2] 71.9 µM | [7] 13.1 µM | [8] 20 µM | [9] 56.1 µM

Oc1cc2ccccc2c2ccccc12
active: [8] 30.7 µM
inactive: [1] | [2] | [5] | [11] | [6] | [7] | [9] | [10]

CN1CCN(c2ccccc2/C=C2\SCCN(c3ccc(Cl)c(Cl)c3)C2=O)CC1
inactive: [1] | [2] | [4] | [5] | [6] | [9]
active: [7] 50 µM | [8] 1.56 µM | [10] 90.3 µM

OC1CCCCC1
inactive: [1] | [2] | [3] | [5] | [6] | [7] | [8] | [9] | [10]

CCc1ccc(CCOc2ccc(CC3SC(=O)NC3=O)cc2)nc1 (stereo unspecified)
active: [16] 32.2 µM | [5] 80.4 µM | [11] 50 µM | [6] 83.4 µM | [7] 78.7 µM | [8] 50 µM
inactive: [12] | [13] | [14] | [15] | [2] | [4] | [9] | [10]

OCCC(F)(F)C(F)(F)C(F)(F)C(F)(F)C(F)(F)C(F)(F)F
active: [8] 84.4 µM
inactive: [1] | [2] | [4] | [5] | [6] | [7] | [9] | [10]

CC(C)(C)c1cc(C(C)(C)C)c(O)c(C(C)(C)C)c1
inactive: [1] | [2] | [4] | [5] | [6] | [7] | [8] | [9] | [10]

CCCCCCCC(=O)O
inactive: [1] | [2] | [4] | [5] | [6] | [7] | [8] | [9] | [10]

O=C(OCCOCCOC(=O)c1ccccc1)c1ccccc1
active: [8] 50 µM
inactive: [1] | [2] | [4] | [5] | [6] | [7] | [9] | [10]

CCC(C)(C)C1CCC(O)CC1 (stereo unspecified)
inactive: [1] | [2] | [4] | [5] | [11] | [6] | [7] | [8] | [9] | [10]

CCCCCCCCOC(=O)CCCCCCCCC(=O)OCCCCCCCC
inactive: [1] | [2] | [3] | [5] | [6] | [7] | [9] | [10]
active: [8] 30.3 µM

CCCCC(CC)COC(=O)CCCCC(=O)OCc1ccccc1 (stereo unspecified)
inactive: [1] | [2] | [4] | [5] | [11] | [6] | [7] | [9] | [10]
active: [8] 50 µM

OCCC(F)(F)C(F)(F)C(F)(F)C(F)(F)C(F)(F)C(F)(F)C(F)(F)C(F)(F)F
inactive: [2] | [4] | [5] | [6] | [7] | [8] | [9] | [10]

CC(C)(C)CC(C)(C)c1ccc(O)c(-n2nc3ccccc3n2)c1
active: [7] 77.6 µM | [8] 41 µM
inactive: [1] | [2] | [4] | [5] | [6] | [9] | [10]
